A short description of experiment [1]: BSK_3C_VCAM1: BioMAP Diversity Plus: 3C Assay for Vascular cell adhesion molecule 1 (VCAM1) Biomarker Activity (AID 2282999; active = hit-call score of the fitted dose curve at least 0.9, where 1 is the maximum; inactive = score below 0.9). Conditions: BioMAP 3C HUVEC, VCAM1 ELISA, cytokine-stimulated; actives raise or lower the signal. An outline of the steps:
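Human umbilical vein endothelial cells (3C system), biomarker read by ELISA 24 h after dosing; bidirectional fit against DMSO baseline. Cytotoxicity tracked by SRB total-protein staining in parallel cultures at biomarker time.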

The nature of experiment [2]: BSK_4H_Eotaxin3: BioMAP Diversity Plus: 4H Assay for Eotaxin 3 Biomarker Activity (AID 2283000; active = hit-call score of the fitted dose curve at least 0.9, where 1 is the maximum; inactive = score below 0.9;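 as to outcome: CCL26 protein level quantified by ELISA in parallel with SRB cytotoxicity check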). Conditions: primary human endothelial cells (HUVEC); actives raise or lower the signal. An outline of the steps: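 Human umbilical vein endothelial cells (BSK_4H system) dosed with test chemical; Eotaxin-3 (CCL26) measured by ELISA 24 h after dosing. Bidirectional curve fitting relative to DMSO negative control as baseline.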

Experiment [3] has as its target human Peroxisome Proliferator-activated Receptor alpha (PPARa), PPARA (gene 5465) (UniProt Q07869). As to the kind of experiment: ATG_PPARa_TRANS: Attagene TRANS-FACTORIAL HepG2 Assay for human Peroxisome Proliferator-activated Receptor alpha (PPARa) (AID 2283001). The essentials: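 HepG2 cells transiently transfected with multiplexed GAL4-UAS reporters driven by exogenous chimeric NR-Gal4 proteins; reporter mRNA measured after 24 h dosing. Read-out by RT-PCR, 6-FAM labelling, HpaI digestion and capillary electrophoresis; gain of signal versus DMSO.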

Experiment [4] has as its target human Peroxisome Proliferator-activated Receptor delta (PPARd), PPARD (gene 5467) (UniProt Q03181). As to the kind of experiment: ATG_PPARd_TRANS: Attagene TRANS-FACTORIAL HepG2 Assay for human Peroxisome Proliferator-activated Receptor delta (PPARd) (AID 2283002). The essentials: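 Fluorescence from capillary electrophoresis of labelled RT-PCR reporter fragments gives the signal; DMSO sets baseline. Cells: HepG2 transiently carrying GAL4-UAS reporter units plus chimeric nuclear receptor-Gal4 proteins, exposed to chemicals for 24 h.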

Read-out in experiment [5]: Intercellular Adhesion Molecule 1 (ICAM1), ICAM1 (gene 3383)
Kind of experiment: BSK_3C_ICAM1: BioMAP Diversity Plus: 3C Assay for Intercellular Adhesion Molecule 1 (ICAM1) Biomarker Activity (AID 2283003; active = hit-call score of the fitted dose curve at least 0.9, where 1 is the maximum; inactive = score below 0.9). Conditions: primary human endothelial cells (HUVEC); actives raise or lower the signal. The essentials:
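ICAM-1 levels measured by ELISA after HUVEC cultures in the 3C system had been dosed for 24 h. Gain or loss of signal relative to DMSO was fitted in both directions.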

The nature of experiment [6]: BSK_3C_Proliferation: Cell Proliferation Assessment in the BioMAP Diversity Plus: 3C Assay (AID 2283006; active = hit-call score of the fitted dose curve at least 0.9, where 1 is the maximum; inactive = score below 0.9;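 as to AC50: potency may reflect either rise or fall in cell number versus DMSO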). Conditions: primary human endothelial cells (HUVEC). The essentials: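 Read-out is total protein by SRB absorbance at 560 nm, taken as a proxy for relative cell number. Primary human umbilical vein endothelium cultured below confluence was dosed for 48 h, TCA-fixed and SRB-stained; curves were fitted bidirectionally versus DMSO.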

Experiment [7] has as its target Peroxisome proliferator-activated receptor gamma (Homo sapiens) (UniProt P37231). As to the kind of experiment: ATG_PPARg_TRANS: Attagene TRANS-FACTORIAL HepG2 Assay for human Peroxisome Proliferator-activated Receptor-gamma (PPARg) (AID 2283007). The essentials: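 Multiplexed reporter transcription units in HepG2, 24 h dosing, reporter transcripts quantified by fluorescent RT-PCR and capillary electrophoresis. Increase over DMSO scored.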

The target of experiment [8] is Nuclear receptor subfamily 1 group I member 2 (Homo sapiens) (UniProt O75469). Kind of experiment: ATG_PXR_TRANS: Attagene TRANS-FACTORIAL HepG2 Assay for human Pregnane X Receptor (PXR) (AID 2283008). An outline of the steps: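 Read-out is fluorescence of labelled reporter cDNA fragments separated by capillary electrophoresis after RT-PCR and HpaI digestion. Source: HepG2 cells carrying PXR-GAL4/UAS reporter constructs, treated 24 h; activity fitted upward relative to DMSO.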

For experiment [9], the target named is human RAR-related Orphan Receptor gamma (RORg), RORC (gene 6097) (UniProt P51449). Kind of experiment: ATG_RORg_TRANS: Attagene TRANS-FACTORIAL HepG2 Assay for human RAR-related Orphan Receptor gamma (RORg) (AID 2283011). An outline of the steps:
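Reporter transcripts from a transfected RORg-GAL4 chimera in HepG2 cells were quantified 24 h after dosing by RT-PCR, 6-FAM labelling, HpaI digestion and capillary electrophoresis; increases over DMSO baseline were fitted.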

Experiment [10] concerns the target Retinoic acid receptor RXR-alpha (Homo sapiens) (UniProt P19793). As to the kind of experiment: ATG_RXRa_TRANS: Attagene TRANS-FACTORIAL HepG2 Assay for human Retinoid X Receptor alpha (RXRa) (AID 2283012). The essentials: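 Transient transfection of human HepG2 with multiple GAL4-UAS reporter constructs; 24 h compound exposure; total RNA isolated, reverse-transcribed, PCR-amplified, 6-FAM labelled, HpaI-cut, resolved by capillary electrophoresis. Positive-direction fit versus DMSO.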

Experiment [11] deals with human Retinoid X Receptor beta (RXRb), RXRB (gene 6257) (UniProt P28702). As to the kind of experiment: ATG_RXRb_TRANS: Attagene TRANS-FACTORIAL HepG2 Assay for human Retinoid X Receptor beta (RXRb) (AID 2283013). The essentials:
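Transfect HepG2 with GAL4-UAS multi-reporter constructs (chimeric NR-Gal4, TRANS format); dose compound 24 h; isolate RNA, RT-PCR, FAM primer extension, HpaI digest; quantify by capillary electrophoresis; positive direction vs DMSO.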

Read-out in experiment [12]: E-selectin (Homo sapiens) (UniProt P16581)
As to the kind of experiment: BSK_3C_Eselectin: BioMAP Diversity Plus: 3C Assay for Eselectin Biomarker Activity (AID 2283015; active = hit-call score of the fitted dose curve at least 0.9, where 1 is the maximum; inactive = score below 0.9;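 as to outcome: cell surface E-selectin protein quantified by ELISA 24 h after dosing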). Conditions: primary human endothelial cells (HUVEC); actives raise or lower the signal. An outline of the steps: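 E-selectin ELISA readout, fitted bidirectionally relative to DMSO, taken 24 h post-dosing in HUVEC cultures of the 3C system. Overt cytotoxicity tracked with sulforhodamine B staining of parallel wells.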

Read-out in experiment [13]: Interleukin-1 alpha (IL1a), IL1A (gene 3552)
As to the kind of experiment: BSK_BE3C_IL1a: BioMAP Diversity Plus: BE3C Assay for Interleukin-1 alpha (IL1a) Biomarker Activity (AID 2283016; active = hit-call score of the fitted dose curve at least 0.9, where 1 is the maximum; inactive = score below 0.9). Conditions: primary human bronchial epithelial cells; actives raise or lower the signal. An outline of the steps:
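BE3C primary human bronchial epithelium; cpd 24 h; IL-1a by ELISA; bidirectional fit vs DMSO; parallel SRB (0.1% SRB, 10% TCA fix, 560 nm) for cytotoxicity.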

Read-out in experiment [14]: Monocyte Chemoattractant Protein-1 (MCP1), CCL2 (gene 6347)
As to the kind of experiment: BSK_4H_MCP1: BioMAP Diversity Plus: 4H Assay for Monocyte Chemoattractant Protein-1 (MCP1) Biomarker Activity (AID 2283018; active = hit-call score of the fitted dose curve at least 0.9, where 1 is the maximum; inactive = score below 0.9). Conditions: primary human endothelial cells (HUVEC); actives raise or lower the signal. The essentials:
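ELISA read-out of MCP-1 from human vascular endothelial primary cells taken at 24 hours after compound exposure. Activity was fitted in both directions relative to DMSO, which served as negative control.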

Experiment [15] concerns the target Retinoic acid receptor alpha (Homo sapiens) (UniProt P10276). Kind of experiment: ATG_RARa_TRANS: Attagene TRANS-FACTORIAL HepG2 Assay for human Retinoic Acid Receptor alpha (RARa) (AID 2283005).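 As to AC50: potency for increased reporter signal meaning RARa activation over DMSO.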 An outline of the steps:
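HepG2 transiently transfected with multiplex GAL4-UAS reporter units including a human RARa–GAL4 chimera; 24 h compound exposure. Reporter mRNA quantified by RT-PCR, 6-FAM labeling and capillary electrophoresis; gain of signal versus DMSO.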

The target of experiment [16] is human Thyroid Receptor alpha (THRa1), THRA (gene 7067) (UniProt P10827). As to the kind of experiment: ATG_THRa1_TRANS: Attagene TRANS-FACTORIAL HepG2 Assay for human Thyroid Receptor alpha (THRa1) (AID 2283014). The essentials:
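Transcripts from GAL4-UAS-driven reporters, measured after 24 h compound exposure by RT-PCR plus capillary electrophoresis of 6-FAM-labeled fragments, were fitted for gain of signal relative to DMSO. Cells: transiently transfected HepG2 expressing NR-Gal4 chimeras.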

For experiment [17], the target named is human Retinoic Acid Receptor beta (RARb), RARB (gene 5915) (UniProt P10826). As to the kind of experiment: ATG_RARb_TRANS: Attagene TRANS-FACTORIAL HepG2 Assay for human Retinoic Acid Receptor beta (AID 2283004). The essentials: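 Induction of reporter mRNA from a chimeric RARb-Gal4 construct was measured by RT-PCR, FAM labelling, HpaI digestion and capillary electrophoresis. Measurements followed 24 h compound treatment of transiently transfected human HepG2 liver cells, with DMSO as baseline.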

Experiment [18] deals with human Retinoic Acid Receptor gamma (RARg), RARG (gene 5916) (UniProt P13631). As to the kind of experiment: ATG_RARg_TRANS: Attagene TRANS-FACTORIAL HepG2 Assay for human Retinoic Acid Receptor gamma (RARg) (AID 2283009). An outline of the steps: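 Transient transfection of HepG2 with multi-reporter constructs, then 24 h chemical treatment. Total RNA isolated, reverse-transcribed, PCR-amplified, fluorescently labelled and resolved by capillary electrophoresis; activity scored as mRNA induction versus DMSO.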

Read-out in experiment [19]: Monocyte Chemoattractant Protein-1 (MCP1), CCL2 (gene 6347)
Kind of experiment: BSK_3C_MCP1: BioMAP Diversity Plus: 3C Assay for Monocyte Chemoattractant Protein-1 (MCP1) Biomarker Activity (AID 2283017; active = hit-call score of the fitted dose curve at least 0.9, where 1 is the maximum; inactive = score below 0.9). Conditions: primary human endothelial cells (HUVEC); actives raise or lower the signal. An outline of the steps: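 MCP-1 was measured by ELISA 24 h after dosing in primary HUVEC 3C cultures and fitted in both directions relative to DMSO; cytotoxicity was checked by SRB total-protein staining in parallel wells.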

In experiment [20] the target is human RAR-related Orphan Receptor beta (RORb), RORB (gene 6096) (UniProt Q92753). Kind of experiment: ATG_RORb_TRANS: Attagene TRANS-FACTORIAL HepG2 Assay for human RAR-related Orphan Receptor beta (RORb) (AID 2283010). The essentials: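 Readout is reporter-gene mRNA induction, detected as fluorescence after RT-PCR and capillary electrophoresis, fitted for gain of signal against DMSO controls. Transiently transfected HepG2 liver cells carrying GAL4-UAS reporter constructs were treated for 24 hours.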

Molecules are shown by their SMILES. Records with an inconclusive call do not appear. Active and inactive are the calls of the source. The calls were made as follows, unless noted: active = hit-call score of the fitted dose curve at least 0.9, where 1 is the maximum; inconclusive = response in the unintended direction; inactive = score below 0.9.

The text below walks through data of PubChem BioAssay (EPA / NIEHS).

One may read the AC50 as the concentration giving half of the maximal activity seen.

human RAR-related Orphan Receptor beta (RORb), RORB (gene 6096), sequence (Q92753 whole entry, looked up, the tested form may be a part): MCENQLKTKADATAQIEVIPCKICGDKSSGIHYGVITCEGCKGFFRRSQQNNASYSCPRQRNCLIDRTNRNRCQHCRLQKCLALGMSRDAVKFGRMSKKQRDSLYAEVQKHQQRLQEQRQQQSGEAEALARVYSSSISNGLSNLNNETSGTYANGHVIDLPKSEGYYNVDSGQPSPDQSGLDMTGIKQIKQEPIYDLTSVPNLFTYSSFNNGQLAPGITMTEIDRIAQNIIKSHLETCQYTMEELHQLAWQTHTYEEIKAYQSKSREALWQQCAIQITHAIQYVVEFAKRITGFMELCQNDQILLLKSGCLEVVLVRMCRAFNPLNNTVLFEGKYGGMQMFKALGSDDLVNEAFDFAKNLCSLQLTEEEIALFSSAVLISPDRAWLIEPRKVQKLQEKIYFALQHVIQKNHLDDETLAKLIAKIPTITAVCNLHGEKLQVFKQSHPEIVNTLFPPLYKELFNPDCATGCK
E-selectin (Homo sapiens), sequence (P16581 whole entry, looked up): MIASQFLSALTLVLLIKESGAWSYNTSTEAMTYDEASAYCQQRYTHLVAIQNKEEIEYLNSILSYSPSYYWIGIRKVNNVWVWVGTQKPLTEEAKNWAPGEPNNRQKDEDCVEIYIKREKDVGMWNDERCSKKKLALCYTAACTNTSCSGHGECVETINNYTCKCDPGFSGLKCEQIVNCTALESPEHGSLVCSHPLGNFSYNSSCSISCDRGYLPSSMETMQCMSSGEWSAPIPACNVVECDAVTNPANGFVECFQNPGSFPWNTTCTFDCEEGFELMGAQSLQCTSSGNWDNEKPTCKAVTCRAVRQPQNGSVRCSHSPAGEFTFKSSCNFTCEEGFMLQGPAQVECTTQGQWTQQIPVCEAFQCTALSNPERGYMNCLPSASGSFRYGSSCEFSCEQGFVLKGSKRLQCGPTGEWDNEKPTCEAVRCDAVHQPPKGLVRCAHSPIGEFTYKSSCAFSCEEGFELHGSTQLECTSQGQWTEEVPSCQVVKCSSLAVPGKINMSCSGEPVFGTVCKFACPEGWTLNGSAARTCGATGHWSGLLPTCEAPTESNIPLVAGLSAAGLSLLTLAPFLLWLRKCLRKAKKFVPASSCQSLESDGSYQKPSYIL
human Retinoic Acid Receptor beta (RARb), RARB (gene 5915), sequence (P10826 whole entry, looked up, the tested form may be a part): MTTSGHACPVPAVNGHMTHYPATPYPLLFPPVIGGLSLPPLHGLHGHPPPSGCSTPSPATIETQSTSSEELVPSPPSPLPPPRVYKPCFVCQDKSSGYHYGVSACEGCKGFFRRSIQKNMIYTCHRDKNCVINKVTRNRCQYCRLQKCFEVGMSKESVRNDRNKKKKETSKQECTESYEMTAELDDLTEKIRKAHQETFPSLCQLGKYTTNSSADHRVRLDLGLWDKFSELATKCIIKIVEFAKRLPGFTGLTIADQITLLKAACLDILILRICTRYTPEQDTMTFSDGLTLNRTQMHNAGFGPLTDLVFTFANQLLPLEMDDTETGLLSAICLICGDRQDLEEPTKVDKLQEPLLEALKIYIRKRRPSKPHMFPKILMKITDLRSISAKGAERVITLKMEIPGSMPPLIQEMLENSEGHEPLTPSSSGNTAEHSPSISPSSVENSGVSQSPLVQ
Nuclear receptor subfamily 1 group I member 2 (Homo sapiens), sequence (O75469 whole entry, looked up, the tested form may be a part): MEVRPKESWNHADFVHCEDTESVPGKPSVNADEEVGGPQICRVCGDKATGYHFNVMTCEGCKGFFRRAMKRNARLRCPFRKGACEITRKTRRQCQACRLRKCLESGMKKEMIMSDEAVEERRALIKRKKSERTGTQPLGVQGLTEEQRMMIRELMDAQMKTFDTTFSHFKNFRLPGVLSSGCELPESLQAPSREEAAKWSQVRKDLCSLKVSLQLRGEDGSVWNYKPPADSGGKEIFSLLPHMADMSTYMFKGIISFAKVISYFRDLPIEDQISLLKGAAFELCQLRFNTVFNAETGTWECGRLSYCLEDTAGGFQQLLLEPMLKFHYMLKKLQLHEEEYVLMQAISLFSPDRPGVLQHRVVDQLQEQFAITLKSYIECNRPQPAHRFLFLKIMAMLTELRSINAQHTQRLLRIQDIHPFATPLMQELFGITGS
Retinoic acid receptor alpha (Homo sapiens), sequence (P10276 whole entry, looked up, the tested form may be a part): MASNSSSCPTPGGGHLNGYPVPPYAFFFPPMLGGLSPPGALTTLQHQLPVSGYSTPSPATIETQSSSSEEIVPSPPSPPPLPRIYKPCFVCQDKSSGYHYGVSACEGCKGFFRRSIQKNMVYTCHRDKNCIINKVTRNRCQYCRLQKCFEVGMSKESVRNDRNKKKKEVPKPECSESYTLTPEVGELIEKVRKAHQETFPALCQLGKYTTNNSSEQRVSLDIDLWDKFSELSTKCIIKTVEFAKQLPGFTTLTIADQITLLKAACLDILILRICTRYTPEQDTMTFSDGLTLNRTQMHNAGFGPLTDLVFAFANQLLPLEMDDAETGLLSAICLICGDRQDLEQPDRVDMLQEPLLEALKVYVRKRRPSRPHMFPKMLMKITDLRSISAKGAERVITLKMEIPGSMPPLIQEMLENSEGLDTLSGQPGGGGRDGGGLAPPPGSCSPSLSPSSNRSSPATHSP
Retinoic acid receptor RXR-alpha (Homo sapiens), sequence (P19793 whole entry, looked up, the tested form may be a part): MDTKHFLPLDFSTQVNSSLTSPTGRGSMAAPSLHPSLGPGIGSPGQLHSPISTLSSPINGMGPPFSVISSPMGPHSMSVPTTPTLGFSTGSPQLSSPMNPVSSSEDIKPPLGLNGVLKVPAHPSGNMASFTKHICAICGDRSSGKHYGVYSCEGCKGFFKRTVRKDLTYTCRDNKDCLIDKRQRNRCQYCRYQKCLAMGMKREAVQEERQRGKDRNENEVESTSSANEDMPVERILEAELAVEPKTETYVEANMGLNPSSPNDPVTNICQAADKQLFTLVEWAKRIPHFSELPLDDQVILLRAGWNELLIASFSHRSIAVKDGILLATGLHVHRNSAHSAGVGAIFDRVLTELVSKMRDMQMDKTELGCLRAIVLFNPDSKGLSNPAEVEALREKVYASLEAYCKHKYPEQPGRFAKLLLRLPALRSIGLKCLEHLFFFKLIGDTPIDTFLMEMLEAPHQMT
Peroxisome proliferator-activated receptor gamma (Homo sapiens), sequence (P37231 whole entry, looked up): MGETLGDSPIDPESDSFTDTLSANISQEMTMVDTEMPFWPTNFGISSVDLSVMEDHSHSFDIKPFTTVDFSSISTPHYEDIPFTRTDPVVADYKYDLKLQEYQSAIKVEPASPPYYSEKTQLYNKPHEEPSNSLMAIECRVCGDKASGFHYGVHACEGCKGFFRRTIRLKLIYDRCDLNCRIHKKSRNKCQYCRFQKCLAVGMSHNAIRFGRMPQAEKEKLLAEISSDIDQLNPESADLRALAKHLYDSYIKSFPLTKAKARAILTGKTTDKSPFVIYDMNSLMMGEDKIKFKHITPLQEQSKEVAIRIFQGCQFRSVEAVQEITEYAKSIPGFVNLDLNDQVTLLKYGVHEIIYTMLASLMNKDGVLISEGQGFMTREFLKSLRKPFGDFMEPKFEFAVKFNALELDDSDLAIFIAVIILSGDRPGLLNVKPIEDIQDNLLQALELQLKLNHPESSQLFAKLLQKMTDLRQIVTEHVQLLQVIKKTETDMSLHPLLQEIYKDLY
human Thyroid Receptor alpha (THRa1), THRA (gene 7067), sequence (P10827 whole entry, looked up, the tested form may be a part): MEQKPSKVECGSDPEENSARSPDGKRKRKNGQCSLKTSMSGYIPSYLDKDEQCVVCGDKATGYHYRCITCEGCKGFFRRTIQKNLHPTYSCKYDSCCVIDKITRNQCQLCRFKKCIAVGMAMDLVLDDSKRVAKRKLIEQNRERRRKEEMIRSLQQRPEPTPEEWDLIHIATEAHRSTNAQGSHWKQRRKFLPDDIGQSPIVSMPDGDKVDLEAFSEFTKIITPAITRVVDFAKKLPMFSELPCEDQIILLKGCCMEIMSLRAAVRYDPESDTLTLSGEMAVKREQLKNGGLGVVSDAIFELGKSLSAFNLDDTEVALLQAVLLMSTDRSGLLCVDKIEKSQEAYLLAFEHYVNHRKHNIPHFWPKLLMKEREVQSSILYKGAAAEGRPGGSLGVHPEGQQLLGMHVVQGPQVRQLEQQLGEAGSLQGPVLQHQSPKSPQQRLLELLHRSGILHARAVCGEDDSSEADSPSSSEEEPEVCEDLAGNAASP
human RAR-related Orphan Receptor gamma (RORg), RORC (gene 6097), sequence (P51449 whole entry, looked up, the tested form may be a part): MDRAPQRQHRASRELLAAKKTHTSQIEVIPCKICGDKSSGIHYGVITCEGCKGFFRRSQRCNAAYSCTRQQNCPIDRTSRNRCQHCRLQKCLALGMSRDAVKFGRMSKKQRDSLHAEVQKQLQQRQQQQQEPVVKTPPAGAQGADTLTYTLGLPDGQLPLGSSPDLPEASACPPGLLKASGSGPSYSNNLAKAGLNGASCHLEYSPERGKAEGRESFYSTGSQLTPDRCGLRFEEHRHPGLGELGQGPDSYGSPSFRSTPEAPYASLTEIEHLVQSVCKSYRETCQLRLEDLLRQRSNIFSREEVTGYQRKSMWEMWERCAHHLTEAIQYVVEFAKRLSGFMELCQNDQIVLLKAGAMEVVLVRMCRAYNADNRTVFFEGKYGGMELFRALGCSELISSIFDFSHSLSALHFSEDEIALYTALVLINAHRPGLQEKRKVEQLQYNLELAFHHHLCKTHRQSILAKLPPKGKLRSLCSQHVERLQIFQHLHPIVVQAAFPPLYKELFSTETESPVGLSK
human Retinoid X Receptor beta (RXRb), RXRB (gene 6257), sequence (P28702 whole entry, looked up, the tested form may be a part): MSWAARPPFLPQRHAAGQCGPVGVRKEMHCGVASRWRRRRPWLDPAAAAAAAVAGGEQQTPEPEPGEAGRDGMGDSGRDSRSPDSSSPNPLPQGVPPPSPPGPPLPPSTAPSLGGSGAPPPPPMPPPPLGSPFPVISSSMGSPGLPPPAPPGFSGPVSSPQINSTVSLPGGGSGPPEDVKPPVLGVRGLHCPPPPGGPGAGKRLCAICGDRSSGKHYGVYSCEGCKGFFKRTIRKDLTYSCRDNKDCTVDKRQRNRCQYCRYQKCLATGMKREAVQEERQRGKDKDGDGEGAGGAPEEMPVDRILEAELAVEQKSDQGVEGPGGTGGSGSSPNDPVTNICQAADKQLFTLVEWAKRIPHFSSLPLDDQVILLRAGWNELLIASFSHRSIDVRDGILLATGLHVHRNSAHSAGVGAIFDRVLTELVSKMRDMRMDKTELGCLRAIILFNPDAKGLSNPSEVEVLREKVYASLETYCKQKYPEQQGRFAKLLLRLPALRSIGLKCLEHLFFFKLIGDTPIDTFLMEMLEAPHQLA

On to `CC(C)N1C(=O)c2ccccc2NS1(=O)=O`, for which the result in experiment [1], in [2], in [3], in [4], in experiment [5] and in experiment [6] was inactive. For the same compound, the call in experiment [7], in experiment [8], in experiment [9], in experiment [10], in experiment [11] and in experiment [12] was inactive. The result in [13] and in experiment [14] was inactive.
Turning to `CN=C=S`, the outcome in [1], in experiment [2], in experiment [3], in experiment [4], in experiment [5] and in experiment [15] was inactive. Further, the result in experiment [6], in [8], in [9], in [16], in experiment [13] and in experiment [14] was inactive. Besides, the AC50 in experiment [7] was 50 µM (active); in experiment [12], 11.7 µM (active).
Regarding `CCOc1cc(C(C)(C)C)ccc1C1COC(c2c(F)cccc2F)=N1` (centres undefined), the AC50 in [1] was 28 µM (active); in [2] it was 29 µM (active); in [15], 3.63 µM (active); in [6], 14.4 µM (active); in [12] it was 18.9 µM (active); in experiment [19], 27.6 µM (active). Besides, in experiment [14], the half-maximal activity concentration (AC50) is 18.5 µM (active). For the same compound, the compound was classed as inactive in experiment [3], in experiment [5], in [17], in [7], in [8] and in experiment [18]. For the same compound, the outcome in experiment [9], in experiment [10], in [11] and in [13] was inactive.
As for `COc1cc(OC)nc(NC(=O)NS(=O)(=O)c2ncccc2OCC(F)(F)F)n1`, the outcome in experiment [1], in experiment [2], in experiment [3], in experiment [5], in experiment [6] and in experiment [7] was inactive. The compound was called inactive in experiment [8], in [20], in experiment [9], in [10], in [11] and in experiment [12]. Also, the result in [13], in experiment [19] and in [14] was inactive.
For `Nc1cnn(-c2ccccc2)c(=O)c1Cl`, the result in experiment [1], in experiment [2], in [3], in experiment [4], in [5] and in experiment [6] was inactive. Further, the result in experiment [20], in experiment [10], in [16], in experiment [12], in experiment [13] and in experiment [14] was inactive. For the same compound, in experiment [7], the half-maximal activity concentration (AC50) was 22.4 µM (active).
`Cc1cc(C)nc(Nc2ccccc2)n1`: the outcome in [1], in experiment [2], in [3], in experiment [4], in experiment [5] and in experiment [17] was inactive. The compound was classed as inactive in [15], in experiment [6], in experiment [7], in [8], in experiment [20] and in experiment [10]. Besides, the outcome in experiment [11], in experiment [16], in [12], in experiment [13] and in experiment [14] was inactive.
In the case of `CCOc1nc(C(Cl)(Cl)Cl)ns1`, the result in experiment [1], in [2], in experiment [3], in experiment [5], in [17] and in [15] was inactive. In addition, the outcome in [6], in [7], in experiment [8], in [18], in experiment [20] and in experiment [9] was inactive. Besides, the result in [10], in experiment [11], in [16], in experiment [12], in [13] and in experiment [19] was inactive. Moreover, the outcome in [14] was inactive.
